Molecules are shown by their SMILES. Inconclusive results are not listed. Calls of active or inactive are those of the source. The call rests on the fitted dose curve; in most records, active means well fitted inhibition curve with a large enough effect; inconclusive means small, poorly fitted or top-dose-only effect; inactive means flat fitted curve, though single readings scatter.
Potency means the concentration at half of the fitted maximal effect.

The test deals with Luciferin 4-monooxygenase (Photuris pensylvanica) (UniProt Q27757). Description: Secondary Assay for Luciferase (Kinase-Glo TM) Inhibition Counterscreen.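 On activity, negative = inhibition: 0% = DMSO only and -100% = 40 µM SIB 1757 full inhibition.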 The note with it: Kinase-Glo luciferase enzyme, luminescence; series mostly up to 58.1 µM; activity, negative = inhibition: at the top concentration. Put shortly: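 Kinase-Glo firefly-type luciferase with 10 uM ATP in 50 mM imidazole pH 7.2, 50 mM KCl, 7 mM MgCl2, 0.01% Tween 20, 0.05% BSA. Luminescence read after 8 min at ambient temperature, normalized to DMSO and 40 uM SIB 1757, then Hill-fitted.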
Background: In Kinase-Glo more light means more ATP remaining.
Regarding `Cc1ccc(NS(=O)(=O)c2cc3c(cc2/C=C/c2ccccc2)NC(=O)CO3)cc1C`, the “activity, negative = inhibition” value is 0.533% (inactive).

Take `c1ccc(-c2nc(-c3ccccn3)no2)cc1`: the Potency is 3.66 µM (active). As to `O=C1c2ccccc2C(=O)N1c1cnc2ccccc2c1`, the “activity, negative = inhibition” value is 0.332% (inactive).

`O=c1c2ccccc2cnn1-c1nc2ccccc2[nH]1`: the Potency is 2.59 µM (active).

For the compound `O=S(=O)(c1ccc2c(c1)OCCO2)N1CCN(S(=O)(=O)c2c(F)cccc2F)CC1`, the Potency result is “inactive”. Regarding `O=C1c2ccccc2C(=O)N1c1cccc2ccncc12`, the “activity, negative = inhibition” value is 0.772% (inactive).

Turning to `Cc1occc1C(=O)O/N=C(\N)c1ccccc1`, the Potency was 6.51 µM (active).

On to `Cc1cc(O)c(-c2cc(O)c(C)cc2O)cc1O`, for which the “activity, negative = inhibition” value is -3.34% (inactive).

On to `O=C1c2ccccc2C(=O)N1c1ncccc1O`, for which the “activity, negative = inhibition” value was -2.76% (inactive). On the same count and under the same terms, the same measure for `CC(=O)N(C1=C(Cl)C(=O)c2ccccc2C1=O)c1ccc(C(=O)O)cc1`: -4.24% (inactive). As for `Cc1cc2c(s1)c1cnn(Cc3ccccc3F)c(=O)c1n2C`, the Potency result was “inactive”. Take `COc1ccccc1N1C(=O)c2ccccc2C1=O`: the “activity, negative = inhibition” value is 0.884% (inactive).

For `Cc1ccc(NS(=O)(=O)c2ccc(F)cc2)cc1C`, the “activity, negative = inhibition” value was -2.52% (inactive). Take `Cc1ccc(NC(=O)c2ccc3c(c2)CCC(=O)N3)cc1C`: the “activity, negative = inhibition” value was -1.54% (inactive). Same read-out and setting: to `Cc1cc(C)n2c(Nc3ccccc3)c(-c3ccc(C)o3)nc2n1` belongs -1.93% (inactive). The same measure, in the same setting: to `Cc1ccc(S(=O)(=O)/N=C2/C=C(Sc3ncn[nH]3)C(=O)c3ccccc32)cc1` belongs -6.43% (inactive). On the same count and under the same terms, to `O=S(=O)(Nc1ccc(O)c(NS(=O)(=O)c2ccccc2)c1)c1ccccc1` belongs -1.03% (inactive); to `O=C1CCc2cc(S(=O)(=O)Nc3cccc4ccccc34)ccc2N1`, -0.456% (inactive); to `Cc1ccc(NS(=O)(=O)c2ccc3c(c2)oc(=O)n3C)cc1C`, -1.45% (inactive).
